Only some compounds are listed: those with a hit (about 19% of all), similar ones and a draw of the others.
HT1080 IDH1KD tx: kills HT-1080 cells with IDH1 knockdown | HT-1080 IDH1 knockdown viability, ATP luminescence, 48 h | Potency, µM (titrated, usually from 46.1 µM), usual class: cytotoxic | actives 2% (n = 360,000)
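After a 2 h attachment period, IDH1KD HT-1080 cells took pin-transferred compound for 48 h at 37 °C; ATP-based luminescence after 10 min room-temperature reagent incubation reported viability.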
DT40 TDP1 CPT: growth inhibition of DT40 Tdp1-/-;hTDP1 cells with camptothecin (screen for TDP1 inhibitors). chicken DT40 Tdp1-/-;hTDP1 cells + 20 nM CPT, ATP luminescence, 48 h. Potency, µM (series often up to 46.2 µM), actives largely listed as inhibitors. actives 12% (n = 420,000). AID 686979; further: nearly all actives have a fitted effect of over 55% in size
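Chicken DT40 Tdp1-/- cells complemented with human TDP1, 400 cells/well, exposed to compounds plus 20 nM camptothecin for at least 48 h at 37 C; viability read as ATP content by CellTiter-Glo luminescence.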
IL-1B inflam inh: inflammasome signaling inhibition, IL-1 beta readout; THP-1 LPS/ATP IL-1B secretion, AlphaLISA, 16 h; active compounds read low; actives 4.7% (n = 360,000); activity change, % at 57.5 µM; in the data active means activity change below about -50%; inconclusive means mostly about -30% to -49%
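THP-1 cells pretreated 1 hr with compounds (up to 57.5 uM final), then stimulated with LPS (250 ng/mL final) plus ATP (1.25 mM final); secreted IL-1B measured by AlphaLISA after 16 hr, decreased signal indicating inhibition.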
ELG1 DNA repair: inhibitors of ELG1-dependent DNA repair in HEK293T cells. HEK293T ELG1-luciferase reporter, luminescence, 16 h; DNA damage induced by 5-fluorouridine. Potency, µM (doses to about 46.1 µM), hits mostly inhibitors. actives 2.3% (n = 330,000); further: nearly all actives have a fitted effect of over 55% in size
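Reporter activity after DNA damage by 5-fluorouridine is monitored. Compound-treated cells incubate 16 hr at 37 °C, then ONE-Glo is added for 30 min before luminescence reading.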
HT1080-NT tox: kills 2HG-producing HT-1080-NT fibrosarcoma cells | HT-1080-NT fibrosarcoma viability, CellTiter-Glo ATP luminescence, 48 h | Potency, µM (highest dose often 46.1 µM), actives largely listed as cytotoxic | actives 1.6% (n = 360,000) | AID 686970;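 further: NT is the 2HG producing partner of a matched IDH1 knockdown line; nearly all actives have a fitted effect of over 55% in size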
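HT-1080-NT fibrosarcoma cells (2HG-overproducing), 750 cells/well in RPMI with 5% FBS, dosed after 2 h and incubated 48 h at 37C. CellTiter-Glo luminescence normalized to DMSO and no-cell wells; concentration-response curves fitted and classed.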
TDP1 cell noCPT: qHTS for Inhibitors of human tyrosyl-DNA phosphodiesterase 1 (TDP1): qHTS in cells in absence of CPT; actives 15% (n = 420,000); Potency, µM (series often up to 46.2 µM), actives largely listed as inhibitors; DT40 Tdp1-/- hTDP1 cells, no CPT, ATP luminescence, 48 h; AID 686978, 2013; further: nearly all actives have a fitted effect of over 55% in size
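Compound effects on proliferation are scored in DT40 Tdp1-/-;hTDP1 cells in the absence of CPT. ATP levels (CellTiter-Glo luminescence) are recorded after a ≥48 hr, 37 °C incubation.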
Numbers stand for hits; - = inactive; ? = inconclusive; . = no result shown; [ ] = another dose, or the depositor's remark. Unless noted, the call rests on the fitted dose curve; in most records, active means well fitted curve in the direction sought with a large enough effect; inconclusive means small, poorly fitted or top-dose-only effect, or another doubt; inactive means no such curve, though single readings can be large; an effect the other way counts as inactive or inconclusive.

SMILES | HT1080 IDH1KD tx | DT40 TDP1 CPT | IL-1B inflam inh | ELG1 DNA repair | HT1080-NT tox | TDP1 cell noCPT
CNc1ncnc2c1ncn2[C@H]1CN(Cc2cccc3ccccc23)C[C@@H](CO)O1 | - | 23.1µM | - | . | - | ?
FC(F)(F)c1ccccc1-c1nc(Nc2ccncc2)c2ccccc2n1 | . | ? | . | . | . | -
CCCCN(C(=O)CCC(=O)Nc1cc(C)on1)C(C(=O)NC1CCCC1)c1ccc(OC)cc1 (stereo unspecified) | - | ? | - | - | - | -
O=C1NC2(CCCCCC2)C(=O)N1Cc1ccccc1Br | - | - | - | - | - | -
CCSc1c([N+](=O)[O-])c(=O)n(-c2ccccc2)c2ccccc12 | - | - | - | . | - | ?
O=C(NCc1cccc(Cl)c1)C1CCCN(c2ncnc3c2nc2n3CCCCC2)C1 (stereo unspecified) | - | - | ? | ? | - | 12µM
CC(C)CC(=O)Nc1ccc2nc(SCC(=O)N3CCOCC3)sc2c1 | . | - | . | . | . | ?
CCN(CC)c1ccc(-c2nn3c(-c4ccccc4OC)nnc3s2)cc1 | ? | 1.3µM | - | ? | 1µM | 1.2µM
CC1CCN(CCc2nc3cc(NC(=O)Nc4ccccc4)ccc3n2C)CC1 | - | 21µM | - | ? | - | ?
CCOC(=O)C1(Cc2ccccc2C)CCCN(C(=O)c2ccc(C(C)=O)s2)C1 (stereo unspecified) | - | ? | - | . | - | ?
COc1cccc(OCCNC(=O)c2cccc(OC)c2)c1 | - | - | - | - | - | -
CCc1c(C)sc2c1CCN(Cc1ccccc1C#N)C2c1ccccc1 (stereo unspecified) | . | 9.2µM | . | . | . | ?
CN(Cc1ccccc1)Cc1nc2c(c(=O)n(C)c(=O)n2C)n1CCc1ccccc1 | - | 13µM | - | . | - | 18.4µM
CCOc1ccc(NC2OCC(O)C(O)C2O)c([N+](=O)[O-])c1 (stereo unspecified) | - | - | - | - | - | -
CCOc1cccc(C2CC(=O)Nc3cc(OC)c(OC)cc32)c1 (stereo unspecified) | - | ? | - | - | - | ?
COc1ccc2cc(C(=O)NCc3ccc4c(c3)CCN4C(=O)c3ccc(F)cc3)[nH]c2c1 | . | 20.6µM | . | . | . | 18.4µM
CC(=O)C1=CCC(c2ccc(F)cc2)N(S(=O)(=O)c2ccc(C)cc2)C1 (stereo unspecified) | - | ? | - | . | - | 18.4µM
Cc1nnc(SCC(=O)N(C2CCCCC2)C2CCS(=O)(=O)C2)n1N (stereo unspecified) | - | - | - | - | - | -
CCCCC(CC)CNC(=O)CCCc1nnc2n(CCC)c(=O)c3sccc3n12 (stereo unspecified) | . | 21µM | . | . | . | 23µM
CCOC(=O)N1CCN(c2ncnc3scc(-c4ccc(Cl)cc4)c23)CC1 | - | 18µM | - | ? | ? | ?
Cc1nn(C)cc1C(=O)/C=C/c1ccc([N+](=O)[O-])cc1 | ? | ? | -99.0 | - | 23.1µM | 18.4µM
COc1ccc(S(=O)(=O)N2CCCCC2c2cc(C(=O)Nc3ccc(OC)cc3C)no2)cc1 (stereo unspecified) | - | 16.4µM | - | . | - | 18.4µM
Cc1ccc(S(=O)(=O)N2CCN(C(=O)COC(=O)c3ccc(Cl)nc3)CC2)c(C)c1 | - | - | - | - | - | -
CCOC(=O)C1(CC2CC2)CCN(Cc2cn(C)c3ccccc23)CC1 | ? | 21µM | -82 | - | - | 18µM
C#CCOC(=O)Nc1cccn(Cc2c(Cl)cccc2Cl)c1=O | ? | 21µM | ? | - | ? | 10µM
SMILES | HT1080 IDH1KD tx | DT40 TDP1 CPT | IL-1B inflam inh | ELG1 DNA repair | HT1080-NT tox | TDP1 cell noCPT
CCOC(=O)Nc1cccc(Nc2ccccc2)c1 | - | ? | - | - | - | ?
CCc1ccc(CN(Cc2cn[nH]c2-c2ccc(OC)cc2)C(=O)Nc2ccc(Br)cc2)cc1 | . | 23µM | . | . | . | 18µM
COc1ccc(CN(C)C(=O)COC(=O)c2c(C)nn(-c3ccc(F)cc3)c2Cl)cc1 | - | ? | - | 13µM | - | ?
Cc1cc(C)n(CCc2nc3c4ccccc4nc(N4CCN(c5ccccc5F)CC4)n3n2)n1 | . | - | . | . | . | -
CCCCc1nc2cc(C(=O)N3CCN(c4nc(C)cnc4C)CC3)ccc2o1 | - | ? | - | ? | - | ?
COc1ccc(S(=O)(=O)N2CCCC(C(=O)N3CCN(C)CC3)C2)cc1Cl (stereo unspecified) | - | - | - | - | - | -
COc1ccccc1NS(=O)(=O)c1cccc(NC(=O)c2ccc3ccccc3n2)c1 | - | 21µM | - | 18µM | - | 16µM
CCOC(=O)C1(CC2CC2)CCN(C(=O)c2cc(C3CC3)nc3ccccc23)CC1 | - | ? | -84 | ? | - | 23µM
Cc1ccc(C)c(C(=O)OCC(=O)Nc2cccc(S(=O)(=O)NC3=NCCCCC3)c2)c1 | - | ? | -69 | ? | - | ?
CCc1cccc2c(/C=N/NC(=O)c3cccc(S(=O)(=O)Nc4ccccc4Cl)c3)c[nH]c12 | - | ? | - | - | - | ?
COCCNc1ccnc(-c2ccccc2C(F)(F)F)n1 | . | - | . | . | . | -
CC(=O)NCCNC(=O)C1CCCCN1S(=O)(=O)c1ccccc1 (stereo unspecified) | - | - | - | - | - | ?
Cc1cnc(CNc2ccnc(-c3cccc(C#N)c3)n2)cn1 | . | - | . | . | . | -
COc1ccc2[nH]cc(S(=O)(=O)c3ccc(C)cc3)c2c1 | - | - | - | - | - | ?
COc1ccc(N(C(=O)CCC(=O)Nc2cc(C)on2)C(C(=O)NC2CCCC2)c2ccco2)cc1 (stereo unspecified) | - | - | - | - | - | -
Cc1ccc(S(=O)(=O)C(C#N)c2nc3ccccc3nc2N2CC(C)OC(C)C2)cc1C (stereo unspecified) | - | ? | - | ? | - | 14.6µM
CCC(C)[C@H](NC(=O)Nc1ccc(C)cc1C)C(=O)O (stereo partly specified) | - | 11.6µM | - | - | - | -
CC(C)(C)C(=O)/C(C#N)=C/c1cccs1 | - | - | - | - | - | -

Screening results from PubChem BioAssay.
